Source: PubChem BioAssay (Bradner/Qi Labs at DFCI)
CBX7 AlphaScr – CBX7 inhibition, primary AlphaScreen; normalised signal (fraction of DMSO) (no concentration beside the values); 66,000 compounds, 1.1% hits; AID 1224903; AlphaScreen His6-CBX7 / biotin-H3K27me3 peptide binding; hits give low values; in the data active = normalised signal below about 0.5
Target sequence (O95931 whole entry, looked up): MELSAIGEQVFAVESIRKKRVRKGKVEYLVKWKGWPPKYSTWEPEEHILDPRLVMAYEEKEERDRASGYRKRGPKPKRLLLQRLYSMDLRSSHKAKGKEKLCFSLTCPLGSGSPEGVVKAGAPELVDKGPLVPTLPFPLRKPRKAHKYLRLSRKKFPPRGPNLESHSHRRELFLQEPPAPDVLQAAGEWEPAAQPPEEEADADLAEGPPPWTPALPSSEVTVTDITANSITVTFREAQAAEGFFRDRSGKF
Large screens that a line does not name were inactive; ! = not confirmed by another sample. The entries come from a sample that favours hits as a whole.

CSc1cccc(NS(=O)(=O)c2ccc3[nH]cc(C(=O)NC4CC4)c(=O)c3c2)c1	none
COCc1nnc(NC(=O)c2ccc(S(=O)(=O)N3CC(C)CC(C)C3)cc2)o1 (stereo unspecified)	none
O=C(NCC1CCCO1)C1CCN(c2nc3ccccc3n2Cc2ccc(F)cc2)CC1 (stereo unspecified)	none
COc1nc(OC)nc(-n2cnc(NC(=O)Nc3ccc(Cl)cc3)n2)n1	CBX7 AlphaScr 0.245
CC1CCCCC1NC(=O)c1nnc(Cc2ccc(Cl)cc2)o1 (stereo unspecified)	none
Cc1nc(NC(=O)c2ccccc2)sc1-c1csc(Nc2ncccn2)n1	none
COc1ccccc1C(CCNCc1ccc2c(c1)OCO2)c1ccc2c(c1)OCO2 (stereo unspecified)	none
Cc1cccc(NC(=O)C2CCCN(S(=O)(=O)c3c(C)noc3C)C2)c1 (stereo unspecified)	none
N#Cc1nc(COc2ccccc2Cl)oc1NCCCn1ccnc1	CBX7 AlphaScr 0
COc1ccc(C(=O)c2cn(Cc3ccc(F)cc3)c3ccccc3c2=O)cc1	none
Fc1ccc(-c2[nH]c(-c3cccs3)nc2-c2ccccc2)cc1	none
Cc1ccc(NC(=O)Nc2ccc(Cl)cc2)nc1	none
CC1CN(S(=O)(=O)c2ccc(C(=O)Nc3nnc(-c4cccs4)o3)cc2)CC(C)O1 (stereo unspecified)	none
Cc1cc2ncn(CC(O)COc3ccc(C(=O)O)cc3)c2cc1C (stereo unspecified)	none
CCCCOc1ccc(C(O)(CCC)CCN2CCOCC2)cc1 (stereo unspecified)	none
Cc1ccc(C)c(NCC(O)Cn2c3ccccc3c3ccccc32)c1 (stereo unspecified)	none
CCOc1ccc(Cc2nc3cc(C)c(C)cc3n(C)c2=O)cc1	none
Fc1cnc(Nc2ccc(Br)cc2)nc1Nc1ccc(Br)cc1	none
COC(OC)C12c3ccccc3C(c3ccccc31)C1C(=O)N(c3cccnc3)C(=O)C12 (stereo unspecified)	none
Cc1ccc(Nc2c(-c3cccnc3)nc3ccc(C)cn23)cc1	none
Cc1cc2ncn(CC(O)COCc3ccccc3)c2cc1C (stereo unspecified)	CBX7 AlphaScr 0.0512
CCOC(=O)c1cnc2c(C(F)(F)F)cccc2c1Nc1ccc(O)cc1	none
CCOC(=O)c1cnc2ccc(OCC)cc2c1Nc1ccc(CC)cc1	none
Clc1ccc2nc(-c3ccc(N4CCOCC4)cc3)c(Nc3ccc4c(c3)OCCO4)n2c1	none
Cc1ccc(CNc2ccc3c(c2)ncn3C(C)(C)C)cc1	CBX7 AlphaScr 0.41
COc1cccc(-c2nnc(NC(=O)c3ccc(S(=O)(=O)N4CCCC4)cc3)o2)c1	none
CCOc1ccc2nc(N3CCCC(C(=O)NC4CCCc5ccccc54)C3)sc2c1 (stereo unspecified)	none
CC(=O)Nc1nc(C)c(-c2csc(Nc3ccccc3)n2)s1	none
O=C(c1csc2c1CCCC2)N1CCc2ccccc2C1	none
CCCCN(CCCNC(=O)C1CC(=O)N(CCc2ccccc2)C1)c1ccccc1 (stereo unspecified)	CBX7 AlphaScr 0.498
O=C(c1ccccc1)N1CCN(c2ccc3nnc(-c4ccc(F)cc4)n3n2)CC1	none
O=C(NCc1ccc(F)cc1)c1cc(=O)[nH]c2ccc(S(=O)(=O)N3CCCCC3)cc12	none
N#Cc1nc(COc2ccccc2F)oc1N1CCCC1	none
N#Cc1nc(COc2ccc(Cl)cc2)oc1N1CCOCC1	none
O=C(CSc1nnc(-c2cccnc2)o1)Nc1ccc(Br)cc1	none
CCCc1nc2ccccc2n1CC(O)COc1c(C)cc(C)cc1C (stereo unspecified)	none
Cc1c(C)n(CC(O)CNc2ccccc2)c2ccccc12 (stereo unspecified)	CBX7 AlphaScr 0.253
O=C(NCCCN1CCCC1=O)c1ccc2c(c1)N(Cc1ccccc1)C(=O)c1ccccc1S2(=O)=O	none
O=C(c1ccccc1)N1CCn2c3c(c4cc(C5CCCCC5)ccc42)CCCC31 (stereo unspecified)	none
O=C(NCCCN1CCN(C2CCCCC2)CC1)c1ccc2nc(N3CCOCC3)sc2c1	none
O=S(=O)(c1ccccc1)c1nc(-c2ccccc2F)oc1N1CCCCCC1	none
Cc1ccc(-c2nc3cc(NC(=O)c4ccc(Br)cc4)ccc3o2)cc1	none
C=CCn1c(=N)n(CC(O)COc2ccccc2OC)c2ccccc21 (stereo unspecified)	none
Clc1ccc2nc(-c3ccccn3)c(Nc3ccc4c(c3)OCCO4)n2c1	CBX7 AlphaScr 0.15
Cc1ccc(Nc2nc(-c3sc(N)nc3C)cs2)cc1	CBX7 AlphaScr 0.38
Brc1ccc(OCc2ccccc2)c2ncccc12	none
Cc1ccccc1Cn1c(CNC(=O)Cc2ccccc2)nc2ccccc21	none
O=C(CCCOc1ccc(Cl)cc1)Nc1ncc(Cc2ccc(F)cc2)s1	none
Cc1ccc(Nc2c(-c3c[nH]c4ccccc34)nc3ccc(Cl)cn23)cc1	none
COc1ccccc1C(CCNCc1ccc(OC(C)C)cc1)c1ccc2c(c1)OCO2 (stereo unspecified)	CBX7 AlphaScr 0.169
COc1cccc(-c2cc(C(=O)Nc3cccc(C(F)(F)F)c3)no2)c1	none
CCC(=C(c1ccc(OC)cc1)c1ccc(OC)cc1)c1cn(CC(O)CN2CCCC2)c2ccccc12 (stereo unspecified)	CBX7 AlphaScr 0.26
Cc1ccc(C)c(OCCCCCCc2c(C)n[nH]c2C)c1	none
CC1CCN(S(=O)(=O)c2ccc(C(=O)Nc3nnc(C4CC4)o3)cc2)CC1	none
COc1ccc(-c2nc(-c3cccc(C)c3)no2)cc1OC	none
COc1ccccc1OCc1nc(C#N)c(NCCc2ccccc2)o1	none
COCc1nnc(NC(=O)c2ccc(S(=O)(=O)N3CC(C)OC(C)C3)cc2)o1 (stereo unspecified)	none
Cc1cccn2c(Nc3ccc4c(c3)OCCO4)c(-c3cccc(Cl)c3)nc12	none
COc1cc(Nc2nc(-c3ccc(C4CCCCC4)cc3)cs2)c(OC)cc1Cl	CBX7 AlphaScr 0.46!
Cc1ccc(NC(=O)CSc2nnnn2-c2ccc(C(N)=O)cc2)cc1C	none
CC1(C)CC(=O)C2=C(C1)Nc1ccccc1NC2c1ccc(Cl)cc1 (stereo unspecified)	none
Cc1ccccc1N1C(=O)c2ccccc2C1Nc1ccc(Br)cc1 (stereo unspecified)	none
COc1ccc(Nc2c(-c3ccc(C)cc3)nc3sccn23)cc1OC	none
COc1ccc(-c2nc(-c3ccccc3)c(-c3cccs3)[nH]2)cc1O	none
CCC1CCCCN1S(=O)(=O)c1ccc(C(=O)Nc2nnc(C)o2)cc1 (stereo unspecified)	CBX7 AlphaScr 0.094
c1ccc(C(c2ccccc2)c2nc(-c3cccnc3)no2)cc1	CBX7 AlphaScr 0.321
Cc1ccc(S(=O)(=O)C2(C(=O)Nc3ccc(F)c(F)c3)CC2)cc1	none
COC(CNC(=O)c1cc(-c2cccnc2)nc2ccc(S(=O)(=O)N3CCC(C)CC3)cc12)OC	none
Fc1ccc(C(c2ccccc2)N2CCN(CCCc3c[nH]c4ccccc34)CC2)cc1 (stereo unspecified)	none
Oc1cccc2ccc(Oc3cccc4cccnc34)nc12	none
Cc1cccc(-c2cc(C(=O)N3CCN(c4ncccn4)CC3)c3ccccc3n2)c1	none
COc1ccc(-c2nnc(NC(=O)c3ccc(S(=O)(=O)N(C)C4CCCCC4)cc3)o2)cc1	none
Cc1cc(NC(=O)Cc2c(C(=O)O)[nH]c3ccc(Cl)cc23)no1	none
CCOc1ccc(CN2C(=O)CCC2(C)C(=O)NC2CCC(C)CC2)cc1OC (stereo unspecified)	none
CC(C)c1ccc(C(O)Cc2nc3ccccc3n2C)cc1 (stereo unspecified)	none
O=C(Nc1cccc(Cl)c1)c1scc2c1OCCO2	none
CCCc1cc(=O)n2[nH]c(-c3ccc(Cl)cc3)cc2n1	none
Cc1ccc(-c2nc3ncccn3c2Nc2c(C)cccc2C)cc1	none
CC1CN(S(=O)(=O)c2ccc(C(=O)Nc3nnc(-c4ccc(F)cc4)o3)cc2)CC(C)O1 (stereo unspecified)	CBX7 AlphaScr 0.012
Cc1ccc2c(c1)N(CCC(=O)NC(C)C)C(=O)CO2	none
COC(=O)c1c[nH]n2c(NC3CCC(C)CC3)c(-c3ccc(C)cc3)nc12 (stereo unspecified)	CBX7 AlphaScr 0.23
O=C(Nc1cccc2c1C(=O)NC2=O)c1ccc(Oc2ccccc2)cc1	none
Cc1ccc(OCc2nc(C#N)c(N3CCN(c4ccccc4)CC3)o2)cc1	CBX7 AlphaScr 0.458
CCOC(=O)c1cnc2ccc(OCC)cc2c1N1CCN(c2ccccc2OC)CC1	CBX7 AlphaScr 0.46
O=C1Nc2ccccc2SC(c2ccccc2)C1O (stereo unspecified)	CBX7 AlphaScr 0.19
O=C(CC1Nc2ccccc2NC1=O)Nc1cccc(Cl)c1 (stereo unspecified)	none
